The target of assay [1] is Acetylcholinesterase (Homo sapiens) (UniProt P22303). The experiment in a line: Acetylcholinesterase (AChE) small molecule antagonists: colormetric cell-based qHTS assay (AID 1347395). Further: nearly all actives have a fitted effect of over 30% in size. Further: potency means the concentration at half of the fitted maximal effect. Summed up: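 In this cell-based qHTS, attached SH-SY5Y cells were treated with test chemicals for 30 min, after which acetylthiocholine hydrolysis was followed by DTNB colour development over 90 min at 37 C.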
Sequence of Acetylcholinesterase (Homo sapiens) (P22303 whole entry, looked up): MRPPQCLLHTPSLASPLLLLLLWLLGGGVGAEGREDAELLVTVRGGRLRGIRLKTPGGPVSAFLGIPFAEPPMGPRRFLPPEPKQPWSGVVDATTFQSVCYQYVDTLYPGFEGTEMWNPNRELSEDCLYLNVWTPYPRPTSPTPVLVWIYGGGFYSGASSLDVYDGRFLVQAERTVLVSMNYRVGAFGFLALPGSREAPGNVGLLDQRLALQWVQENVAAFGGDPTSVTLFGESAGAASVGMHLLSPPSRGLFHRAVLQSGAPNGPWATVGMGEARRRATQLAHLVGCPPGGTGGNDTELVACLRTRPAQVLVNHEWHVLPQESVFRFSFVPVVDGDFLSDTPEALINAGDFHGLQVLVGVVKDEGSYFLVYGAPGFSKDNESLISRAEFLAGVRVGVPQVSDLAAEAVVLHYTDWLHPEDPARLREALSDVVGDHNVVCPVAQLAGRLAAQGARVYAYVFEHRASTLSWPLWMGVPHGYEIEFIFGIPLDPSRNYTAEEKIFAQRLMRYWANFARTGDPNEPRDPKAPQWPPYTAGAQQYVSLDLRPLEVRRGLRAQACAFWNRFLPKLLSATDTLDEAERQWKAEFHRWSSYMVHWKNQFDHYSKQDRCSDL
Background: Quantitative high-throughput screening tests each substance at several concentrations.

Assay [2] has the same target. The experiment in a line: Acetylcholinesterase (AChE) small molecule antagonists: enzyme-based qHTS assay (AID 1347397). Further: nearly all actives have a fitted effect of over 55% in size. The settings on record: Potency: AChE enzyme activity inhibition; outcome: AChE enzyme activity inhibition. A digest of the protocol:
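Colorimetric DTNB read-out of thiocholine released from acetylthiocholine by recombinant human AChE (50 mU/mL as dispensed). Compounds were preincubated 30 min at RT before substrate/DTNB addition, with a 10 min RT reaction.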

Assay [3] shares this target. The experiment in a line: Acetylcholinesterase (AChE) small molecule antagonists: fluorescence cell-based qHTS assay (AID 1347398). Further: nearly all actives have a fitted effect of over 50% in size. Further: potency means the concentration at half of the fitted maximal effect. The note with it: Potency: AChE activity; outcome: AChE activity. A digest of the protocol:
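SH-SY5Y, 2,000 cells/well, attached overnight; cmpd 30 min 37 C; acetylthiocholine/Thiolite Green cocktail 40 min RT; fluorescence Ex/Em 490/520 nm.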

Assay [4] has the same target. The experiment in a line: Acetylcholinesterase (AChE) small molecule antagonists: enzyme-based qHTS assay with human liver microsomes (AID 1347399). Further: nearly all actives have a fitted effect of over 60% in size. The settings on record: Potency: qHTS inhibition; outcome: qHTS inhibition. A digest of the protocol: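 Recombinant human AChE (50 mU/mL in the enzyme mix) and human liver microsomes (0.25 mg/mL final) were preincubated with compound and NADPH (0.25 mg/mL final) for 30 min at 37 C. Acetylthiocholine/DTNB was then added; thiocholine was read colorimetrically after 10 min at room temperature.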

A number with no mark means an inactive call. Inconclusive results are not listed. Calls of active or inactive are those of the source. The call rests on the fitted dose curve.
On the % scale 0 is the no-effect control and ±100 the full control effect.

Consider `CC1=CCC(C(C)(C)O)CC1` (stereo not given), for which the Potency entry in assay [1], in assay [2], in assay [3] and in assay [4] was “inactive” throughout.

Take `CCCCOC(=O)c1ccc(N)cc1`: the Potency entry in assay [1], in assay [2], in assay [3] and in assay [4] was “inactive” in each case.

On to `CCO[Si](CCCN=C=O)(OCC)OCC`, for which the Potency result in assay [1], in assay [2], in assay [3] and in assay [4] was “inactive” in each case.

For the molecule `C/C=C/C(=O)O`, the Potency entry in assay [1], in assay [2], in assay [3] and in assay [4] was “inactive” each time.

As for `CC1=CCC(C(C)C)=CC1`, the Potency result in assay [1], in assay [2], in assay [3] and in assay [4] was “inactive” each time.

`OCCN(CCO)c1cccc(Cl)c1`: the Potency entry in assay [1], in assay [2], in assay [3] and in assay [4] was “inactive” throughout.

Consider `CC(C)[C@H]1CC[C@@H](C)CC1=O`, for which the Potency result in assay [1], in assay [2], in assay [3] and in assay [4] was “inactive” throughout.

`CCCCCN(CCCOC)C(=O)C(CCC(=O)O)NC(=O)c1ccc(Cl)c(Cl)c1` (stereo not given): the Potency entry in assay [1], in assay [2], in assay [3] and in assay [4] was “inactive” throughout.

As for `Nc1nc2ccc([N+](=O)[O-])cc2s1`, the Potency result in assay [1], in assay [2], in assay [3] and in assay [4] was “inactive” in each case.

With `C=C(C)C(=O)OCCCCCCCCCCCCCCCCCC`, the activity, negative = inhibition in assay [1] was 0.231% [at 23.6 µM]. In addition, the activity change, negative = inhibition in assay [2] is 0.946% [at 23.6 µM]; in assay [3], 2.72% [at 23.8 µM]; in assay [4], 0.563% [at 23.6 µM].

Consider `CCC(=O)OC`, for which the Potency result in assay [1], in assay [2], in assay [3] and in assay [4] was “inactive” in each case.

Regarding `COC(=O)N/N=C/c1c[n+]([O-])c2ccccc2[n+]1[O-]`, the Potency entry in assay [1], in assay [2], in assay [3] and in assay [4] was “inactive” throughout.

As for `N[C@H]1CN(c2c(F)cc3c(=O)c(C(=O)O)cn(C4C[C@H]4F)c3c2Cl)CC12CC2` (stereo not given in full), the Potency entry in assay [1], in assay [2], in assay [3] and in assay [4] was “inactive” each time.

As for `CCCCOc1cc(C(=O)NCCN(CC)CC)c2ccccc2n1`, the Potency entry in assay [1], in assay [2], in assay [3] and in assay [4] was “inactive” in each case.

For `O=C=Nc1ccc(Cl)c(Cl)c1`, the Potency result in assay [1], in assay [2], in assay [3] and in assay [4] was “inactive” throughout.

On to `Cc1ccc(S(=O)(=O)NC(=O)NC2CCCCCCC2)cc1`, for which the Potency result in assay [1], in assay [2], in assay [3] and in assay [4] was “inactive” in each case.

For `Nc1nc2c(ncn2COC(CO)CO)c(=O)[nH]1`, the Potency entry in assay [1], in assay [2], in assay [3] and in assay [4] was “inactive” throughout.

Turning to `Nc1ccn([C@@H]2O[C@H](CO)[C@@H](O)[C@@H]2O)c(=O)n1`, the Potency entry in assay [1], in assay [2], in assay [3] and in assay [4] was “inactive” each time.

Turning to `CCOC(=O)NCCC[Si](OCC)(OCC)OCC`, the Potency entry in assay [1], in assay [2], in assay [3] and in assay [4] was “inactive” each time.

As for `Cc1cc(C)c(C)c(O)c1`, the Potency entry in assay [1], in assay [2], in assay [3] and in assay [4] was “inactive” throughout.

As for `CC(C)(C)CC(C)(C)c1ccc(Nc2ccc(C(C)(C)CC(C)(C)C)cc2)cc1`, the activity, negative = inhibition in assay [1] is -3.03% [at 10.5 µM]. Also, the figures for the activity change, negative = inhibition in assay [2], in assay [3] and in assay [4] were -6.81% [at 10.5 µM], -4.09% [at 10.5 µM] and 0.323% [at 10.5 µM], respectively.

`CC[C@@H]([C@H](C)O)n1ncn(-c2ccc(N3CCN(c4ccc(OC[C@@H]5CO[C@@](Cn6cncn6)(c6ccc(F)cc6F)C5)cc4)CC3)cc2)c1=O`: the Potency result in assay [1], in assay [2], in assay [3] and in assay [4] was “inactive” throughout.

In the case of `CCCCC(CC)COC(C)=O` (stereo not given), the Potency entry in assay [1], in assay [2], in assay [3] and in assay [4] was “inactive” throughout.

With `COCC(O)CO` (stereo not given), the Potency result in assay [1], in assay [2], in assay [3] and in assay [4] was “inactive” throughout.

Consider `NC(CO)(CO)CO`, for which the result in assay [1], in assay [2], in assay [3] and in assay [4] was inactive.

As for `CC(C)(O)C#CC(C)(C)O`, the Potency result in assay [1], in assay [2], in assay [3] and in assay [4] was “inactive” throughout.

Turning to `c1ccc2cnccc2c1`, the Potency entry in assay [1], in assay [2], in assay [3] and in assay [4] was “inactive” throughout.

For the molecule `CC(C)(CO)C(O)C(=O)NCCCO` (stereo not given), the Potency result in assay [1], in assay [2], in assay [3] and in assay [4] was “inactive” in each case.

As for `C=C(C)C(=O)OCC(C)O` (stereo not given), the Potency entry in assay [1], in assay [2], in assay [3] and in assay [4] was “inactive” each time.

As for `Cc1ccc(C)c(S(=O)(=O)O)c1`, the Potency result in assay [1], in assay [2], in assay [3] and in assay [4] was “inactive” in each case.

For `CN1C(=O)CC(c2ccccc2)C1=O` (stereo not given), the Potency result in assay [1], in assay [2], in assay [3] and in assay [4] was “inactive” in each case.

Regarding `CC(C)[C@@H]1CC[C@@H](C)CC1=O`, the Potency entry in assay [1], in assay [2], in assay [3] and in assay [4] was “inactive” in each case.

In the case of `CCN(CC)S(=O)(=O)c1ccc(C(=O)O)cc1`, the Potency entry in assay [1], in assay [2], in assay [3] and in assay [4] was “inactive” in each case.

As to `Cc1c(C)c2c(c(C)c1O)CC[C@@](C)(CCC[C@H](C)CCC[C@H](C)CCCC(C)C)O2`, the Potency result in assay [1], in assay [2], in assay [3] and in assay [4] was “inactive” in each case.

Regarding `O=c1cc(-c2ccc(O)cc2)oc2cc(O)cc(O)c12`, the Potency entry in assay [1], in assay [2], in assay [3] and in assay [4] was “inactive” in each case.

Consider `C=C[Si](OCCOC)(OCCOC)OCCOC`, for which the Potency result in assay [1], in assay [2], in assay [3] and in assay [4] was “inactive” in each case.

As for `COc1ccc2cc1Oc1cc3c(cc1OC)CC[N+](C)(C)[C@H]3Cc1ccc(cc1)Oc1c(OC)c(OC)cc3c1[C@@H](C2)[N+](C)(C)CC3`, the Potency result in assay [1], in assay [2], in assay [3] and in assay [4] was “inactive” in each case.

In the case of `Cc1ncc(COP(=O)(O)O)c(C=O)c1O`, the Potency result in assay [1], in assay [2], in assay [3] and in assay [4] was “inactive” in each case.

Take `O=C1CCc2ccccc2O1`: the Potency entry in assay [1], in assay [2], in assay [3] and in assay [4] was “inactive” in each case.

`CC(C)Oc1ccccc1O`: the Potency result in assay [1], in assay [2], in assay [3] and in assay [4] was “inactive” in each case.

As for `NCCCCCC(=O)O`, the Potency entry in assay [1], in assay [2], in assay [3] and in assay [4] was “inactive” each time.

With `CCNC(=S)NCC`, the Potency entry in assay [1], in assay [2], in assay [3] and in assay [4] was “inactive” throughout.

With `CC1=CCC(O)(C(C)C)CC1` (stereo not given), the Potency entry in assay [1], in assay [2], in assay [3] and in assay [4] was “inactive” throughout.

As to `CC(O)CN` (stereo not given), the Potency result in assay [1], in assay [2], in assay [3] and in assay [4] was “inactive” each time.

As for `CO[C@@]1(NC(=O)CSC[C@@H](N)C(=O)O)C(=O)N2C(C(=O)O)=C(CSc3nnnn3C)CS[C@@H]21`, the Potency result in assay [1], in assay [2], in assay [3] and in assay [4] was “inactive” throughout.

As for `COCCc1ccc(OCC2CO2)cc1` (stereo not given), the Potency entry in assay [1], in assay [2], in assay [3] and in assay [4] was “inactive” in each case.

On to `CCC(C)C=O` (stereo not given), for which the Potency result in assay [1], in assay [2], in assay [3] and in assay [4] was “inactive” throughout.

`CCOC(=O)/C=C\C(=O)OCC`: the Potency result in assay [1], in assay [2], in assay [3] and in assay [4] was “inactive” throughout.

Take `Nc1ccc(O)c([N+](=O)[O-])c1`: the Potency result in assay [1], in assay [2], in assay [3] and in assay [4] was “inactive” in each case.

In the case of `C[C@]12CC[C@@H]3c4ccc(O)cc4C[C@@H](CCCCCCCCCS(=O)CCCC(F)(F)C(F)(F)F)[C@H]3[C@@H]1CC[C@@H]2O` (stereo not given in full), the Potency result in assay [1], in assay [2], in assay [3] and in assay [4] was “inactive” each time.

As to `O=C(Cl)c1c(Cl)cccc1Cl`, the figures for the Potency in assay [1] and in assay [3] were 64 µM (active) and 40.4 µM (active), respectively. For the same molecule, the Potency entry in assay [2] and in assay [4] was “inactive” throughout.

As to `O=C(N[C@@H](Cc1ccccc1)[C@@H](O)C(=O)N1C[C@@H](O)[C@@H](O)C1)c1cc2cc(Cl)ccc2[nH]1`, the Potency entry in assay [1], in assay [2], in assay [3] and in assay [4] was “inactive” each time.

Regarding `COC(=O)CCCCC(=O)O`, the Potency entry in assay [1], in assay [2], in assay [3] and in assay [4] was “inactive” each time.

With `Nc1cc([N+](=O)[O-])ccc1Cl`, the Potency result in assay [1], in assay [2], in assay [3] and in assay [4] was “inactive” each time.

For the molecule `CC/C=C1/OC(=O)c2ccccc21`, the Potency entry in assay [1], in assay [2], in assay [3] and in assay [4] was “inactive” each time.

Take `CCCCCCCC`: the Potency result in assay [1], in assay [2], in assay [3] and in assay [4] was “inactive” throughout.

In the case of `OCCCCCCCl`, the Potency result in assay [1], in assay [2], in assay [3] and in assay [4] was “inactive” each time.

For `Oc1cccc2cc3cccc(O)c3c(O)c12`, the Potency entry in assay [1], in assay [2], in assay [3] and in assay [4] was “inactive” throughout.

For `c1cnccn1`, the Potency entry in assay [1], in assay [2], in assay [3] and in assay [4] was “inactive” throughout.

`CC(O)CC(C)(C)O` (stereo not given): the Potency entry in assay [1], in assay [2], in assay [3] and in assay [4] was “inactive” each time.

Source of the values: PubChem BioAssay (Tox21).
